The record followed here is PubChem BioAssay AID2012 (Sanford-Burnham Center for Chemical Genomics, 2009).

The target in this test is Eukaryotic translation initiation factor 4H (Homo sapiens) (UniProt Q15056). Kind of test: human eIF4H binding inhibitors, primary screen, translation initiation inhibitor project, biochemical, uHTS, fluorescence polarization (AID 2012).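 Further: calls also rest on retests at 20 µM and on dose response follow-up.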 To be noted: eIF4H fluorescence polarization binding assay, stronger effect = higher value. For orientation: In fluorescence polarisation assays a small probe gives low polarisation when free and higher when bound to something large.

Among all 290,000 compounds or so, about 2,700 (0.93%) were called active. How the calls were made is not given here. This excerpt belongs to a sample that is enriched for actives.

Consider `CCSCc1nc(N)nc(NCCc2ccccc2)n1`, for which the inhibition (in general, the relative decrease from the control value, in per cent) (at 35 µM) was -0.9% (inactive).
For the molecule `Cc1ccc(-c2nn(-c3ccccc3)cc2/C=C2\SC(=S)N(CCCCCC(=O)O)C2=O)o1`, the inhibition reads like this: (at 35 µM) 78.9% (active); (confirmation average, at 20 µM) 68.5%.
`Nc1ccc(S(=O)(=O)NC(=O)c2ccccc2)cc1`: the inhibition is, setting by setting: (at 35 µM) -6.9% (active); (confirmation average, at 20 µM) 95.5%.
Consider `CCCc1nc(-c2cc3cc(C)ccc3[nH]c2=O)no1`, for which the inhibition by setting is: (at 35 µM) 2.5% (active); (confirmation average, at 20 µM) 79.5%.
For `COc1ccc(Nc2nc(=O)[nH]nc2C)cc1`, the inhibition (at 35 µM) was 3.5% (inactive).
Still for that read-out and setting: the figure for `COc1ccc(C)cc1Nc1nc(C)nc2c1oc1ccccc12` is -11.2% (inactive).
Same read-out and setting: the figure for `CCN1CCN(CCNC(=O)c2ccc3c(c2)NC(=O)/C(=C\c2ccc(OC)c(OC)c2)S3)CC1` is 22.4% (inactive); for `CS(=O)(=O)N1CCCC(C(=O)Nc2ccccc2C(F)(F)F)C1` (stereo not given) it is -2% (inactive).
Same read-out and setting: the figure for `CS(=O)(=O)N1CCc2cc(C(=O)Nc3ccccc3Br)ccc21` is -0.6% (inactive); for `CN1CCc2c(sc3c2c(NCc2ccco2)nc2nnnn23)C1` it is 68% (active).
Take `COc1ccc(NC(=O)CCN2C(=O)/C(=C/c3ccc4c(c3)OCO4)SC2=S)cc1`: under “at 35 µM”, the inhibition is 5.7% (inactive).
The same measure, in the same setting: the result for `O=C(NCCS(=O)(=O)c1ccc(Br)cc1)c1ccccc1Cl` reads -7.2% (inactive); that for `O=C(CCc1ccccc1)Nc1ccnn1C1CCN(Cc2ccc(OCCO)cc2)CC1`, 5.2% (inactive); that for `O=C(O)C1CCCCC1C(=O)N1CCN(S(=O)(=O)c2ccc(F)cc2)CC1` (stereo not given), -6.9% (inactive).
Still for that read-out and setting: the result for `COc1ccc(S(=O)(=O)NCCCCOc2ccc(Cl)cc2)cc1` reads 25.8% (inactive).
Regarding `O=C(Nc1ccc(Cl)cc1)c1cccc(OC(=S)N2CCOCC2)c1`, the inhibition (at 35 µM) is -8.8% (inactive).
Consider `COC(=O)[C@H](Cc1ccccc1)NC(=O)Nc1ccc(OC)cc1`, for which the inhibition (at 35 µM) was 2.4% (inactive).
The same measure, in the same setting: the result for `Cc1cc(OC(C)C(=O)NC2CC(C)(C)NC(C)(C)C2)c2c(C)cc(=O)oc2c1` (stereo not given) reads -0.9% (inactive); that for `O=C(c1cc(S(=O)(=O)N2CCOCC2)ccc1Cl)N1CCOCC1`, -2.4% (inactive); that for `CC(=O)N1CCN(c2ccccc2NC(=S)NC(=O)c2cc3ccccc3o2)CC1`, -11.7% (inactive).
Same read-out and setting: the result for `O=C(CSc1ccc(-c2ccc(Br)cc2)nn1)NCC1CCCO1` (stereo not given) reads 3.3% (inactive).
`S=C(NCc1ccco1)Nc1ccc2c(c1)OCCO2`: the inhibition (at 35 µM) is -2.7% (active) and the inhibition (confirmation average, at 20 µM) worked out at 51.4%.
As for `Cc1ccc(C(=O)OC2CCCN(C)C2)cc1` (stereo not given), the inhibition (at 35 µM) was -3.9% (inactive).
Turning to `Cc1c(CC(=O)N2CCN(C(=O)C3COc4ccccc4O3)CC2)c(=O)oc2c(O)c(O)ccc12` (stereo not given), the inhibition reads like this: (at 35 µM) 61% (active); (confirmation average, at 20 µM) 103%.
Take `Cc1cc(=O)n2[nH]c(-c3cccc(Cl)c3)cc2n1`: the inhibition (at 35 µM) was -7.1% (inactive).
Same read-out and setting: the result for `O=C(CSCc1ccccc1)N1CCc2ccccc21` reads 2.4% (inactive); that for `Cc1ccc(OCc2cc(C(=O)N(C)CCn3ccnc3C)no2)cc1C`, -8.6% (inactive); that for `CCc1nnc(NC(=O)c2nc3nccc(C)n3n2)s1`, -4% (inactive).
Consider `O=C(/C=C/c1ccco1)NC(=S)N1CCCCC1`, for which the inhibition (at 35 µM) is 5.7% (inactive).
Take `CC(=O)c1ccc(N2CCN(C(=O)C3CCN(S(=O)(=O)c4ccc5c(c4)CC(C)N5C(=O)C4CC4)CC3)CC2)cc1` (stereo not given): the inhibition (at 35 µM) is -9.3% (inactive).
Still for that read-out and setting: the figure for `COc1cc(/C=N\Nc2ccc([N+](=O)[O-])cn2)ccc1OCC(=O)O` is -3.4% (inactive); for `COc1cccc(NC(=O)C2CCCN(c3ncnc4c3nc3n4CCCCC3)C2)c1` (stereo not given) it is 2.9% (inactive); for `COc1ccc(/C=N/NC(=O)c2cccc(C(F)(F)F)c2)cc1` it is -2.2% (inactive).
Consider `NC(=O)c1c(Nc2nc3c(F)cccc3s2)sc2c1CCCC2`, for which the inhibition is 72.6% (active) (at 35 µM) and 99.1% (confirmation average, at 20 µM).
Consider `S=C(NCc1cccs1)Nc1ccc(Cl)cc1`, for which the inhibition (at 35 µM) was -10% (inactive).
For `COC(=O)Cc1ccc(NC(=S)NCc2ccc(Cl)cc2)cc1`, the inhibition (at 35 µM) is 2% (inactive).
Still for that read-out and setting: the result for `COc1ccc(-c2cc(C(=O)N(C)Cc3ccc(OC)c(OC)c3OC)c3ccccc3n2)cc1OC` reads 10.7% (inactive); that for `O=C1CCCC(O)=C1N=Nc1ccc(S(=O)(=O)N2CCOCC2)cc1`, 27.7% (inactive).
As for `O=C(N/C(=C\c1ccc([N+](=O)[O-])cc1)C(=O)N1CCOCC1)c1cccc(Br)c1`, the inhibition (at 35 µM) is 7.9% (inactive).
Still for that read-out and setting: the result for `COc1ccccc1OCCCC(=O)Nc1ccc2c(c1)OCCO2` reads -2.5% (inactive).
Take `Cc1cc(C(=O)COC(=O)CNC(=O)c2ccc(F)cc2)c(C)n1Cc1ccco1`: the inhibition is 86.4% (inactive) (at 35 µM) and -10.3% (confirmation average, at 20 µM).
Take `O=C(COc1ccc(/C=N/NC(=O)c2ccc(O)cc2)cc1)Nc1ccc([N+](=O)[O-])cc1`: the inhibition was -1.7% (active) (at 35 µM) and 85.6% (confirmation average, at 20 µM).
As to `CC(Sc1nc2cc(Cl)ccc2s1)C(=O)Nc1ccc2c(c1)OCO2` (stereo not given), the inhibition reads like this: (at 35 µM) 1.8% (active); (confirmation average, at 20 µM) 65.1%.
Turning to `O=C(CN1C(=O)C2C3C=CC(C3)C2C1=O)NCCc1ccccc1Cl` (stereo not given), the inhibition (at 35 µM) was -10.5% (inactive).
Regarding `COc1ccccc1NC(=O)CCC(=O)OC(C)C(=O)c1ccccc1` (stereo not given), the inhibition (at 35 µM) is 1.3% (inactive).
The same measure, in the same setting: the result for `Cc1nc(N2CCOCC2)sc1C(=O)NN` reads 0.1% (inactive); that for `C=CCn1c(C23CC4CC(CC(C4)C2)C3)n[nH]c1=S`, -9.9% (inactive); that for `COc1ccccc1NC(=O)N1CCCC1C(=O)NCc1cccs1` (stereo not given), -15.4% (inactive).
Same read-out and setting: the figure for `CCC(Oc1ccccc1C)C(=O)Nc1ccc(S(=O)(=O)Nc2cc(C)on2)cc1` (stereo not given) is -3.3% (inactive).
For `Oc1ccc(C2Nc3cccc4cccc(c34)N2)cc1`, the inhibition (at 35 µM) is 97.3% (active).
On the same count and under the same terms, the result for `COCc1c(C(=O)N/N=C(\C)c2ccncc2)nnn1-c1nonc1N` reads 1.9% (inactive).
As to `Cc1cccc(NC(=O)/C(=C\c2ccco2)NC(=O)c2ccccc2)c1`, the inhibition (at 35 µM) was 57.6% (active).
`COc1ccc(CCNC(=O)CN(C)S(=O)(=O)c2ccc3nc(C)sc3c2)cc1OC`: the inhibition (at 35 µM) was -3% (inactive).
Same read-out and setting: the result for `Nc1nc(-c2ccccc2)cc(-c2ccccc2)n1` reads 0.4% (inactive).
With `CCOc1ccc(OCC(=O)Nc2c3c(nn2C(C)(C)C)CS(=O)(=O)C3)cc1`, the inhibition (at 35 µM) is -13.7% (inactive).
On to `COc1ccc(OCc2cc(C(=O)NCC3(C)COC3)no2)c(Cl)c1`, for which, where the note is “at 35 µM”, the inhibition was -2.3% (inactive).
On to `CC(NC(=O)COc1ccc(-c2ccccc2)cc1)C1CCCO1` (stereo not given), for which the inhibition (at 35 µM) was -6.9% (inactive).
With `CN1C(=O)/C(=C/c2ccco2)SC1=Nc1cccc(C(=O)O)c1`, the inhibition is, setting by setting: (at 35 µM) 99% (active); (confirmation average, at 20 µM) 106%.
Consider `CC1CCC2(CC1)NC(=O)N(CC(=O)c1ccc3c(c1)OCO3)C2=O` (stereo not given), for which the inhibition (at 35 µM) is -5.1% (inactive).
On the same count and under the same terms, the figure for `O=C(O)CCC(=O)Nc1ccc(OCC2CCCO2)cc1` (stereo not given) is 2.6% (inactive).
